According to PubChem BioAssay (Tox21):
Where “and” joins values, the source holds several entries; their conditions need not be identical. Identical values can stand only once. Records with an inconclusive call do not appear. A call without a number means that no potency is given here. More than one record can exist for a structure, and the calls need not agree. Calls of active or inactive are those of the source. Unless noted, calls follow the shape of the dose curve; as a rule, active = well fitted curve in the direction sought with a large enough effect in the repeat runs; inconclusive = weak or mixed curves; inactive = no such curve, though single readings can be large; an effect the other way counts as inactive or inconclusive.

Columns and labels:
[1] = qHTS assay to identify small molecule antagonists of the glucocorticoid receptor (GR) signaling pathway - cell viability counter screen (AID 720693); also: nearly all actives have a fitted effect of over 55% in size
[2] = qHTS assay for identifying genotoxic compounds that show differential cytotoxicity against isogenic chicken DT40 cell lines with known DNA damage response pathways - wild type cell line (AID 743012); also: nearly all actives have a fitted effect of over 60% in size; also: potency is read from the fitted curve at half-maximal effect
Procedure, shortened: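 Using parental DT40 (300 cells/well), compounds delivered in DMSO incubate 40 h at 37 C/5% CO2. CellTiter-Glo reagent then stands 30 min at room temperature, and luminescence gives cell viability.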

[3] = qHTS assay for identifying genotoxic compounds that show differential cytotoxicity against isogenic chicken DT40 cell lines with known DNA damage response pathways - Rev3 mutant cell line (AID 743014); also: nearly all actives have a fitted effect of over 55% in size; also: potency is read from the fitted curve at half-maximal effect
[4] = qHTS assay for identifying genotoxic compounds that show differential cytotoxicity against isogenic chicken DT40 cell lines with known DNA damage response pathways - Rad54/Ku70 mutant cell line (AID 743015); also: nearly all actives have a fitted effect of over 60% in size; also: potency is read from the fitted curve at half-maximal effect
[5] = qHTS assay to identify small molecule antagonists of the androgen receptor (AR) signaling pathway - cell viability counter screen (AID 743033; also: nearly all actives have a fitted effect of over 45% in size)
[6] = target: Androgen receptor (Homo sapiens) (UniProt P10275); test: qHTS assay to identify small molecule antagonists of the androgen receptor (AR) signaling pathway (AID 743035; active = well fitted inhibition curve with a large enough effect in the signal ratio in the repeat runs, not every such curve was filed as active; the % refers to the signal ratio)
Androgen receptor (Homo sapiens), sequence (P10275 whole entry, looked up): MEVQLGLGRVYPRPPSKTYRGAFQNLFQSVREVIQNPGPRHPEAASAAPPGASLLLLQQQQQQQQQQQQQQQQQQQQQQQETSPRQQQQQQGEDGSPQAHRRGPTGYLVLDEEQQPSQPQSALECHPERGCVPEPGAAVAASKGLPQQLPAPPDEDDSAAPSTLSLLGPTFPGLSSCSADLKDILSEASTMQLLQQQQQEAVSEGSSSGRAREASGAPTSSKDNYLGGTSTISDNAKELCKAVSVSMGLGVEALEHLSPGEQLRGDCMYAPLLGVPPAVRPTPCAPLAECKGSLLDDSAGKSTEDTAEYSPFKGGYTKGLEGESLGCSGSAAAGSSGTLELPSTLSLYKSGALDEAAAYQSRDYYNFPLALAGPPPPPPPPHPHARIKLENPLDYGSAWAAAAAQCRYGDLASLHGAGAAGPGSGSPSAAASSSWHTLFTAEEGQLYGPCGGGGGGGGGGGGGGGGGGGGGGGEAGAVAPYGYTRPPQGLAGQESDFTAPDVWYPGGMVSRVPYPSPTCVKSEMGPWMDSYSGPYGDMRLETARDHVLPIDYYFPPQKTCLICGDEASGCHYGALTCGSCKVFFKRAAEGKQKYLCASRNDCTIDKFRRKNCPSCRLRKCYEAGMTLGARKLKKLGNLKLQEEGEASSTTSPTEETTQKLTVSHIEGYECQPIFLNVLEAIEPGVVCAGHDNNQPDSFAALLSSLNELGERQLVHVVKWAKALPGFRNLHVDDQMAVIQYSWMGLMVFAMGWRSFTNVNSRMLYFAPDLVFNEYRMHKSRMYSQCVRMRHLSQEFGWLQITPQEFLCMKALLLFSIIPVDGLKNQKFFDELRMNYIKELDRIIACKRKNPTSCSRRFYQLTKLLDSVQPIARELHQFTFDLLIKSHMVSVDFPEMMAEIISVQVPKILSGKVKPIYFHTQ
Procedure, shortened: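 Using qHTS, AR-UAS-bla GripTite HEK293 cells received compound, then R1881, and were cultured 16 h at 37C/5% CO2 before a 2 h room-temperature LiveBLAzer B/G FRET substrate step and fluorescence measurement.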

[7] = target: Androgen receptor (Homo sapiens) (UniProt P10275); test: qHTS assay to identify small molecule agonists of the androgen receptor (AR) signaling pathway (AID 743036; active = well fitted activation curve with a large enough effect in the signal ratio in the repeat runs, with a control signal flat, not every such curve was filed as active; the % refers to the signal ratio)
Procedure, shortened: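 In this Tox21 qHTS, 2,000 HEK293 AR-bla cells per well were incubated with compounds for 16 h at 37C and 5% CO2. Fluorescence intensity was recorded 2 h after adding LiveBLAzer B/G FRET substrate at room temperature.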

[8] = qHTS assay to identify small molecule antagonists of the androgen receptor (AR) signaling pathway using the MDA cell line - cell viability counter screen (AID 743041; also: nearly all actives have a fitted effect of over 45% in size)
Procedure, shortened: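 Same-well cytotoxicity was assessed by CellTiter-Fluor in MDA-kb2 AR-luc cells after 16 h of compound treatment under R1881 agonism.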

[9] = target: Androgen receptor (Homo sapiens) (UniProt P10275); test: qHTS assay to identify small molecule antagonists of the androgen receptor (AR) signaling pathway using the MDA cell line (AID 743042; also: nearly all actives have a fitted effect of over 55% in size)
Procedure, shortened: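 MDA-kb2 breast carcinoma cells carrying MMTV-luciferase (AR/GR responsive) were co-treated with compounds and the agonist R1881 for 16 h at 37C. Inhibition read as ONE-Glo luminescence; CellTiter-Fluor fluorescence measured in parallel for cytotoxicity.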

[10] = qHTS assay to identify small molecule antagonists of the thyroid receptor (TR) signaling pathway - cell viability counter screen (AID 743064); also: nearly all actives have a fitted effect of over 50% in size
Procedure, shortened: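 Counter screen for cytotoxicity: compound plus T3 (1 nM final) on GH3.TRE-Luc cells, 23.5 h at 37 °C, then fluorescence viability readout with CellTiter-Fluor.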

| Structure (SMILES) | outcome [1] | Potency [2] | Potency [3] | Potency [4] | outcome [5] | outcome [6] | Potency [7] | Potency [8] | outcome [9] | Potency [10] |
| --- | --- | --- | --- | --- | --- | --- | --- | --- | --- | --- |
| CSc1ccc(Cl)cc1 | inactive | inactive | inactive | inactive | inactive | inactive | inactive | inactive | inactive | inactive |
| COC(=O)c1cccnc1 | inactive | inactive | inactive | inactive | inactive | inactive | inactive | inactive | inactive | inactive |
| O=C(O)c1cc2ccccc2cc1O | inactive | inactive | inactive | inactive | inactive |  |  | inactive | inactive | inactive |
| CNC(=S)N(C)C | inactive | inactive | inactive | inactive | inactive |  |  | inactive |  | inactive |
| CCCCCCCCCCCC(=O)OC | inactive | inactive | inactive | inactive | inactive |  |  | inactive |  | inactive |
| CC(C)OC(=O)COc1ccc(Cl)cc1Cl | inactive | inactive | inactive | inactive | inactive |  |  | inactive |  | inactive |
| CC1(C)S[C@@H]2[C@H](NC(=O)COc3ccccc3)C(=O)N2[C@H]1C(=O)O | inactive | inactive | inactive | inactive | inactive |  |  | inactive |  | inactive |
| Clc1ccccn1 | inactive | inactive | inactive | inactive | inactive |  |  | inactive |  | inactive |
| O=C(O)Cn1c(=O)n(Cc2ccc(Br)cc2F)c(=O)c2ccc(Cl)cc21 | inactive | inactive | inactive | inactive | inactive |  |  | inactive | inactive |  |
| COc1ccc([N+](=O)[O-])cc1N | inactive | inactive | inactive | inactive and 54.5 µM (active) | inactive |  |  | inactive |  | inactive |
| Brc1ccc(Br)c(Br)c1 | inactive | inactive | inactive | inactive | inactive |  |  | inactive |  | inactive |
| O=C1C(c2[nH]c3ccccc3c2O)=Nc2ccccc21 | inactive | inactive | inactive | inactive | inactive |  |  | inactive |  | inactive |
| NC(=S)NNC(N)=S | inactive | inactive | inactive | inactive | inactive |  |  | inactive |  | inactive |
| C=C(C)CNCC | inactive | inactive | inactive | inactive | inactive |  |  | inactive |  | inactive |
| c1ccc(Oc2ccccc2)cc1 | inactive | inactive | inactive | inactive | inactive |  |  | inactive |  | inactive |
| CCCCCCCCCCO | inactive | inactive | inactive | inactive | inactive |  |  | inactive |  | inactive |
| CC1(C)OC[C@@H]2O[C@@]3(C(=O)O)OC(C)(C)O[C@H]3[C@@H]2O1 | inactive | inactive | inactive | inactive | inactive |  |  | inactive |  | inactive |
| COC(=O)CCCC(=O)OC | inactive | inactive | inactive | inactive | inactive |  |  | inactive |  | inactive |
| CC(=O)c1ccc(O)cc1 | inactive | inactive | inactive | inactive | inactive |  |  | inactive |  | inactive |
| O=C1CCCC1 | inactive | inactive | inactive | inactive | inactive |  |  | inactive |  | inactive |
| CCCCCCC=O | inactive | inactive and 48.6 µM (active) | inactive and 43.3 µM (active) | inactive and 43.3 µM (active) | inactive |  |  | inactive |  | inactive |
| C=CC(=O)OCCC(=O)O | inactive | inactive | inactive | inactive | inactive |  |  | inactive |  | inactive |
| CCCCCC(=O)O | inactive | inactive | inactive | inactive | inactive | inactive | inactive | inactive | inactive | inactive |
| CCOCC(=O)O | inactive | inactive | inactive | inactive | inactive |  |  | inactive |  | inactive |
| COc1ccc(N)c(C)c1 | inactive | inactive | inactive | inactive | inactive |  |  | inactive |  | inactive |
| OC1C(O)C(O)C(O)C(O)C1O (configuration not stated) | inactive | inactive | inactive | inactive | inactive |  |  | inactive |  | inactive |

| Structure (SMILES) | outcome [1] | Potency [2] | Potency [3] | Potency [4] | outcome [5] | outcome [6] | Potency [7] | Potency [8] | outcome [9] | Potency [10] |
| --- | --- | --- | --- | --- | --- | --- | --- | --- | --- | --- |
| CC(C)CC(C)O (configuration not stated) | inactive | inactive | inactive and 61.1 µM (active) | inactive | inactive |  |  | inactive |  | inactive |
| CCOCCOCCOCCO | inactive | inactive | inactive | inactive | inactive |  |  | inactive |  | inactive |
| CN(C)c1ccc(O)c2c1C[C@H]1C[C@H]3[C@H](N(C)C)C(=O)C(C(N)=O)=C(O)[C@@]3(O)C(=O)C1=C2O | inactive | 21.1 µM (active) [middle of 4 runs] | 26.6 µM (active) and 18.8 µM (active) and 13.7 µM (active) | 23.7 µM (active) [middle of 4 runs] | inactive |  |  | inactive |  | inactive |
| O=[N+]([O-])c1ccc2nc[nH]c2c1 | inactive | inactive | inactive | inactive | inactive |  |  | inactive |  | inactive |
| CCCCCCCC=O | inactive | inactive | inactive | inactive | inactive |  |  | inactive |  | inactive |
| CN(C)CCOC(=O)COc1ccc(Cl)cc1 | inactive | inactive | inactive | inactive | inactive |  |  | inactive |  | inactive |
| CCOC(=O)c1ccc(N)cc1 | inactive | inactive | inactive | 7.17 µM (active) and inactive | inactive |  |  | inactive |  | inactive |
| CCO[Si](CCCN)(OCC)OCC | inactive | inactive | inactive | inactive | inactive |  |  | inactive |  | inactive |
| CNC(=O)Oc1ccc2c(c1)[C@]1(C)CCN(C)[C@@H]1N2C | inactive | inactive | inactive and 48.6 µM (active) | inactive | inactive |  |  | inactive |  | inactive |
| OCc1ccccc1 | inactive | inactive | inactive | inactive | inactive | inactive | inactive | inactive | inactive | inactive |
| O=C(O)c1ccc(C(=O)O)c(C(=O)O)c1 | inactive | inactive | inactive | inactive | inactive | inactive | inactive | inactive | inactive | inactive |
| NCCN1CCNCC1 | inactive | inactive | inactive | inactive |  |  |  | inactive |  | inactive |
| C=Cc1ccc(C)cc1 | inactive | inactive | inactive | inactive |  |  |  | inactive |  |  |
| OCc1cccc(Oc2ccccc2)c1 | inactive | inactive | inactive | inactive |  |  | inactive | inactive | inactive | inactive |
| O=C(OCC1CCC2OC2C1)C1CCC2OC2C1 (configuration not stated) | inactive |  | 10.1 µM (active) and 9.69 µM (active) | inactive |  |  |  | inactive |  | inactive |
| CCOC(=O)n1ccn(C)c1=S | inactive | inactive |  |  |  |  |  | inactive |  |  |
| CC(C)OP(=O)(CP(=O)(OC(C)C)OC(C)C)OC(C)C | inactive |  | inactive | inactive | inactive |  |  | inactive |  |  |
| CC(C)CC(=O)CC(C)CC(C)C (configuration not stated) |  | inactive | inactive | inactive | inactive | inactive | inactive | inactive | inactive | inactive |
| CCCCCCCO | inactive | inactive | inactive | inactive | inactive |  |  | inactive |  | inactive |
| COc1ccc(C)cc1N | inactive | inactive | inactive | inactive |  | inactive | inactive | inactive | inactive |  |
| C=CCc1ccc(OC)c(OC)c1 | inactive | inactive | inactive | inactive |  |  |  | inactive |  | inactive |
| CCCCCCCCCCCCCCCC(=O)OC(C)C | inactive | inactive | inactive | inactive |  |  |  | inactive |  | inactive |
| CC(=O)OCc1ccccc1 | inactive | inactive | inactive | inactive |  | inactive | inactive | inactive | inactive | inactive |
| CC(=O)CCC=C(C)C | inactive | inactive | inactive | inactive |  |  |  | inactive |  | inactive |
| COc1ccccc1OCC(O)CO (configuration not stated) | inactive | inactive | inactive | inactive |  | inactive | inactive | inactive | inactive | inactive |
